Pf Dd2 growth = Plasmodium falciparum Dd2 growth inhibition; P. falciparum Dd2 growth, SYBR Green, 72 h; Potency, µM (series often up to 28.9 µM), for inactives: top-dose activity, negative = inhibition, usual class: inhibitors; hit rate 4.3% among 120,000; active = well fitted inhibition curve with a large enough effect;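 also: plate controls were DMSO vehicle for no effect and reference drug for full effect; nearly all actives have a fitted effect of over 65% in size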
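Infected erythrocytes (Dd2, 0.3% parasitemia, 2.5% hematocrit final) are added to compound in RPMI-1640/Albumax II medium, grown 72 h at 37C in low oxygen, then lysed with saponin/Triton-X containing SYBR Green and read by fluorescence.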
The depositor's hits bear a star; i = inactive; [ ] = remark or other dose. This is one part of a sample in which hits are shown more often than they occur. Potency is read from the fitted curve at half-maximal effect.

SMILES | Pf Dd2 growth
CC(=O)N1C[C@@H](CO)[C@H](NC(=O)c2ccccc2)C1 | -4%
CCc1ccc(NC(=O)Cn2c(N3CCN(c4ccccc4)CC3)nc(C)cc2=O)cc1 | i
N#Cc1ccccc1CN1CCNc2nc(COc3ccccc3)n(Cc3ccccc3)c2C1=O | i
O=C(NCc1ccccc1F)c1ccc2c(c1)CN(C1CCSCC1)CCO2 | i
Cc1ccccc1Nc1nn2c(=O)c3ccc(C(=O)NCC(C)c4ccccc4)cc3nc2s1 (centres undefined) | 13µM*
CCc1noc(-c2ccn3c(CNC(=O)c4cc5ccccc5[nH]4)nnc3c2)n1 | -10%
O=C(c1ccc2c(c1)OCCO2)N(Cc1cccnc1)c1nc2ccc(Cl)cc2s1 | i
Cc1ccccc1CNC(=O)c1ccc2c(c1)N(Cc1ccccc1)CCS2 | 4%
CCC(=O)N1CCc2cc(Br)cc(S(=O)(=O)N3CCCC(C(=O)Nc4ccc(CC)cc4)C3)c21 (centres undefined) | i
COCCN1C(=O)c2ccccc2C(C(=O)Nc2ccc3[nH]ccc3c2)C12CCCC2 (centres undefined) | 11µM*
O=C(O)C1CCc2nc(N3CCN(C(=O)C4CCC4)CC3)sc2C1 (centres undefined) | -20%
COc1ccccc1-c1[nH]nc2ncc(C(=O)N3CCNC(=O)C3)nc12 | -15%[44.1 µM]
COc1ccc(Cn2c(SCc3ccc(C(=O)NC4CCCCC4)cc3)nc3ccncc32)cc1 | 7.9µM*
CCC(=O)N1CCc2cc(Br)cc(S(=O)(=O)N3CCCC(C(=O)N(C)c4ccc(Br)cc4)C3)c21 (centres undefined) | 8.9µM*
CC1=C[C@@H](CNC2CCOCC2)[C@H](C(C)C)C[C@H]1Cc1nc2ccc(Cl)cc2[nH]1 | 7.1µM*
COc1ccc(OC)c(CNC(=O)C2CCN(C(=O)N3CC4CC(C3)[C@H]3CCCC(=O)N3C4)CC2)c1 (some centres undefined) | i
Cc1cccc(Cn2c(SCc3ccc(C(=O)NCCc4ccccc4)cc3)nc3cccnc32)c1 | 11µM*
CCc1cn(C[C@H](NCC(C)(C)C)C(=O)O)c(=O)[nH]c1=O | i
COc1ccccc1C(=O)N1CCCN(Cc2ccc3c(c2)OCO3)c2ccccc21 | i
Cc1ccc(NC(=O)N(Cc2ccc3c(c2)OCO3)C2CCN(Cc3ccccc3)CC2)cc1C | -28%
Cc1ccoc1C(=O)N[C@@H]1CN(c2ncccn2)C[C@H]1CO | 29%
CCN(CC)S(=O)(=O)c1ccc2oc(C(=O)N(C)Cc3ccccc3)c(C)c2c1 | -22%
CN(C)[C@@H]1CO[C@H](CNS(C)(=O)=O)[C@H]1O | 17%[44.1 µM]
C[C@@H](NC(=O)c1ccccn1)c1onc(-c2ccc(Cl)cc2)c1C(=O)O | 23%[44.1 µM]
Nc1cccn2nc(-c3ccccc3)nc12 | -9%
SMILES | Pf Dd2 growth
CN1CCc2nc3sc(C(=O)Nc4cccc(C#N)c4)c(N)c3cc2C1 | -23%
Cn1nccc1C(=O)N1CCCN(S(C)(=O)=O)c2ccccc21 | -13%
CCn1nc(C(=O)N2C[C@@H](CN3CCN(C)CC3)[C@@H](CO)C2)cc1C | 2%
Cc1ccccc1Cn1c(SCc2ccc(C(=O)NC3CCCCC3)cc2)nc2ccncc21 | -17%
O=C(NCCn1c(=O)c(=O)[nH]c2ccccc21)C1CC(=O)N(c2n[nH]c3ccccc23)C1 (centres undefined) | i
COc1ccccc1C(=O)N1CC(Oc2ccc(F)cc2F)C1 | -4%
CCOc1ccc(NC(=O)N(Cc2cn(CC)c3ccccc23)C2CCCCCC2)cc1 | 10µM*
CN(C)C[C@@H]1CN(S(C)(=O)=O)C[C@H]1NC(=O)c1ccc2nc[nH]c2c1 | -24%
Cc1nc(CN2C(=O)OC3(CCN(C(=O)Cc4ccc(O)cc4)CC3)C2(C)c2ccccc2)cs1 (centres undefined) | i
COc1cc(Cl)ccc1C(=O)N1CCC(c2n[nH]c(=O)n2Cc2ccc(F)cc2)CC1 | -28%
Cc1cc(C)c(NC(=O)Cn2c(=O)n(Cc3ccccc3)c(=O)c3c(C)c(C(=O)N(C)C)sc32)c(C)c1 | -27%
CC1CCc2c(sc(NC(=O)COc3ccccc3)c2C(=O)Nc2ccccc2Cl)C1 (centres undefined) | 98%
Cc1ccc(C(=O)NC2CCN(c3cc(-c4cccs4)[nH]n3)CC2)c(C)c1 | i
Cc1ccccc1-c1nccc2c(=O)cc(N(C)C3CCOCC3)oc12 | i
CCCCNC(=O)CC(c1cccc2c1OCO2)c1c[nH]c2c(CC)cccc12 (centres undefined) | 10µM*
CC(C)C(=O)N1CCCC2(CNS(=O)(=O)c3cccnc3O2)C1 (centres undefined) | 13%
CCc1nc(-c2c3n(c(=O)n(CC(=O)NCc4ccc(F)cc4)c2=O)CCCC3)no1 | -15%
CCOC(=O)N1CCc2c(sc(NCc3ccc(N(C)C)cc3)c2C(=O)Nc2ccc(OC)cc2)C1 | 11µM*
CN1CCC2(Cc3ccccc3CN([S+](C)(=O)[O-])C2)C1 (centres undefined) | -20%[44.1 µM]
COc1cccc(C(=O)N2CCC(N3C[C@H](O)C[C@H]3C(=O)N3CCN(c4ncccn4)CC3)CC2)c1 | -4%
CC1=C[C@@H](CNC(=O)c2cccnc2)[C@H](C(C)C)C[C@H]1CC(=O)NC1CCCC1 | i
COC(=O)c1ccc2nc(C[C@@H]3C[C@@H](C(C)C)[C@H](CNCc4ccccc4O)C=C3C)[nH]c2c1 | -12%
CC(=O)Nc1ccc(NC(=O)c2ccc3c(c2)N(Cc2cccc(Cl)c2)C(=O)c2ccccc2S3=O)cc1 (centres undefined) | 11µM*
Cc1nc(N2CCC(NC(=O)COc3ccccc3)CC2)cc(C(F)(F)F)n1 | 17%
CC(=O)c1cc(CC(=O)N2CCC3(CCCN(C(C)C)C3=O)C2)cs1 (centres undefined) | -4%
SMILES | Pf Dd2 growth
CC[C@H]1CN(C(=O)c2ccccc2)CC[C@H]1CC(=O)N1CCOCC1 | -12%[44.1 µM]
COCCOC1CCOC2(CCN(C(=O)c3cc(-c4ccc(F)cc4)n[nH]3)CC2)C1 (centres undefined) | 11µM*
CN1CCN(c2nc3c(c(=O)[nH]2)CCN(Cc2cccnc2)CC3)CC1 | 38%[5.79 µM]
COCc1nnc(NC(=O)C2c3ccccc3C(=O)N(CC(C)C)C23CCCC3)s1 (centres undefined) | 5.6µM*
Cc1cc(C(=O)N2CCC(N3C[C@H](O)C[C@H]3C(=O)NC3CCCCC3)CC2)nn1C | 8%
O=C(NCCCc1ccccc1)c1cccc2c1CCN2C(=O)C1CC1 | -12%
COc1ccc(CC(=O)N2CCc3cc(OC)c(OC)cc3C2COc2cc(C)cc(C)c2)cc1OC (centres undefined) | 4µM*
CCc1noc(-c2cn(C3CCN(C(=O)C(C)Oc4ccc(Cl)cc4)CC3)nn2)n1 (centres undefined) | -37%
COC[C@@H]1CN(S(=O)(=O)c2ccc(C)cc2C)C[C@H]1C(N)=O | -12%
O=C(c1cccnc1OC1CCN(Cc2ccccn2)C1)N1CCOCC1 (centres undefined) | i
CC(=O)NCC(=O)N1Cc2ccccc2CC2(CCN(CC3CCCCC3)C2)C1 (centres undefined) | -24%
CCOc1ccc(CC(=O)NC2CCN(c3cc(-c4ccc(F)cc4)[nH]n3)C2)cc1OCC (centres undefined) | -10%
O=C(O)C[C@@H]1CCN(C(=O)C2CCCCC2)C[C@@H]1CCN1CCN(c2ccccn2)CC1 | -3%
CCOc1ccc(C(=O)N2CCC[C@H]2c2nc(-c3ccccc3)no2)cc1 | -3%
CN(C)C[C@@H]1CN(Cc2ccccc2)C[C@H]1NC(=O)C1(C)CCOCC1 | -19%
COc1ccccc1C(=O)Nc1ccc2nc(SCC(=O)N(C)c3ccccc3)sc2c1 | 8.9µM*
COc1ccc(C(=O)NCc2nnc3ccc(-c4ccc(Cl)cc4)nn23)cc1OC | i
CCOCCn1cc(C2CCN(S(=O)(=O)c3c(C)cc(C)cc3C)CC2)c2ccccc21 | -7%
Cn1cccc1CN1CCC(N2CC(OCC3CC3)C23CCCCC3)CC1 (centres undefined) | 0.63µM*
C[S+](=O)([O-])c1ccc(-c2cc(C(=O)N3CCN(c4ncccn4)CC3)nn3cccc23)cc1 | -24%

Compound activity from PubChem.
